Compound activity deposited in PubChem BioAssay by several laboratories.
pCIP destab: p/CIP-EGFP fusion destabilizers, primary screen, fluorescence, F442A cells; Q05BA5; 16 h; decrease of EGFP signal, % at 10 µM; 0.01% of 290,000 active; AID 1984, 2009;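 active = EGFP signal decrease of at least 30% at 10 µM or well 3 SD below plate mean, unless failing retest; inactive = the rest, including hits failing retest or dose response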
MIN6 prolif-1: inducers of MIN6 beta-cell proliferation, primary screen, ATP luminescence, uHTS. MIN6 cells proliferation, ATPlite luminescence, 48 h; cells starved in 0.2% serum; 100% = growth in 10% serum. 0.29% of 330,000 active. AID 2380, 2010. proliferation, % at 10 µM;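 active = compounds whose signal lies at least 3.5 SD above the mean of all wells on their plate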;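 also: 0% = DMSO-treated cells in low-serum medium and 100% = 10% serum control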
H9c2 protect: cardioprotection against H2O2-induced cell death, primary screen, uHTS, H9c2 cells, ATPLite luminescence. protection from H2O2 cell death, % at 20 µM. AID 588492, 2011. 0.63% of 360,000 active. H9c2 cardiomyocytes, H2O2 injury protection, 2 h;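 active = compounds giving at least 50% protection of heart cells from peroxide-induced death in the single-dose screen, raw or plate-pattern-corrected value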;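 also: 0% = DMSO wells with peroxide and 100% = DMSO wells without peroxide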
V-ATPase pHluor: regulators of yeast V-ATPase proton pumping, primary screen, pHLuorin cytosolic pH fluorescence; S. cerevisiae; response, % at 10 µM; 0.37% of 350,000 active; AID 504577, 2011; in the data active = response mostly above about 7.3%, no sharp cut-off; inactive = mostly below about 5.4%; also: actives read high
CR mimetic SO: reduction of superoxide in aged yeast, primary screen, HTS; superoxide response (% of plate mean), % at 10 µM; 0.18% of 330,000 active; S. cerevisiae aged cells, superoxide DHE fluorescence; hits give low values; AID 2690, 2010;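 active = superoxide response under a set limit, about three screen SD below normal, cut at about 65% in these data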;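 also: yeast aged for seven days with compound at 30 °C before DHE staining; 100% = average MFI of all compound-treated wells on the plate with controls excluded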
HSV replic up: enhancers of HSV replication in host cells, fold increase, host cell viability; HSV replication augmentation in cells; maximum fold increase; 0.005% of 220,000 active; AID 1956, 2009; in the data active = maximum fold increase above about 1.5; tested in PC3 cells
MIN6 prolif-2: inducers of beta-cell proliferation in MIN6, confirmation, MIN6 cells, mouse; shares compounds with MIN6 prolif-1; ATPlite luminescence, 48 h; cells kept in 0.2% serum; scaled between 0.2% and 10% serum; proliferation increase, % at 50 µM; 920 tested, under 10 active; AID 463095, 2010;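 active = proliferation increase above 40% at any of the four tested concentrations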
An asterisk follows results filed as active; i = inactive; ? = inconclusive; / = no result given. This is a sample that favours compounds with a hit; in the whole collection about 1.4% have one here.

SMILES	pCIP destab	MIN6 prolif-1	H9c2 protect	V-ATPase pHluor	CR mimetic SO	HSV replic up	MIN6 prolif-2
Cc1cccc(CNc2ncnc3ccc(-c4ccoc4)cc23)c1	/	-7	-7	5	84	/	/
CCOC(=O)c1cnc2ccc(C(=O)OC)cc2c1NCCc1ccc(OC)c(OC)c1	0	0.0*	53*	-1	99	i	3
COc1cc2[nH]c(=O)n(CCCCCC(=O)NC3CCCC3)c(=O)c2cc1OC	-18	5.7*	-1	3	84	/	-2
Cc1ccc(-c2nnc(NCc3nc4ccccc4[nH]3)c3ccccc23)cc1S(=O)(=O)N(C)C	-4	0	41	0	98	i	/
COc1ccc(C(C(=O)NCc2ccccc2)N(Cc2cccnc2)C(=O)c2snc(C(N)=O)c2N)cc1OC (configuration not stated)	-2	-3	13	-3	109	/	/
O=C(O)C1CCCCC1C(=O)NCCCCc1ccccc1 (configuration not stated)	4	-3	2	1	109	i	/
Cc1ccc(OCCC(=O)Nc2cc(S(=O)(=O)N3CCOCC3)ccc2N2CCCC2)cc1	/	/	-1	7	/	/	/
C/C(=N\NC(=O)c1cc(C2CC2)nc2ccccc12)c1ccc(C)s1	5	-1	1	-6	107	i	/
CC[N+]1=C(C)C(C)(C)c2cc(C)ccc21	-58	-6	-19	1	108	?	/
Cc1[nH]c2ccc(C(=O)OC(C)C(=O)NC3CCCCC3C)cc2c1C (configuration not stated)	/	13*	-8	1	177	/	-6
O=C1CCCCCCC1Sc1ccccc1[N+](=O)[O-] (configuration not stated)	-1	6.2*	5	-1	99	i	-4
O=C(NNC1=NCCC1)c1cccc(Br)c1	13	9.7*	-4	7	95	i	4
CCN(CC)S(=O)(=O)c1cccc(-c2nnc(SCCOc3ccccc3)o2)c1	-4	-3	-13	1	120	i	/
CCOC(=O)N1CCN(S(=O)(=O)N2CCCC(C(=O)NCCc3ccc(C)cc3)C2)CC1 (configuration not stated)	-1	0	1	1	105	/	/
C#CCOC(=O)c1ccc(-n2cncn2)nc1	12	5.9*	16	-1	84	i	-1
O=C(CCC1CCCC1)NCCS(=O)(=O)N1CCN(c2ccccc2)CC1	/	-2	-3	-3	90	/	/
CCCN1Cc2cccc(C(=O)NCCc3ccccc3)c2C1=O	-10	11*	2	1	104	/	-2
O=C1C(N2CCOCC2)=Cc2cccc3cccc1c23	/	/	13	0	/	/	/
COC(=O)c1cnc(N2CCCN(S(=O)(=O)c3ccccc3)CC2)nc1C(F)(F)F	1	-3	-2	1	102	i	/
CCCC(=O)N1CCCC(c2cc(C(=O)Nc3ccccc3)no2)C1 (configuration not stated)	/	/	-21	/	/	/	/
O=c1c(-c2nn[nH]n2)coc2ccc(Cl)cc12	13	-5	11	3	129	i	/
CCCCNC(=O)C1(C)CCCCCN1Cc1cc2ccccc2o1 (configuration not stated)	/	/	3	/	/	/	/
CC(C)C(=O)Nc1ccc(C(=O)NNC(=S)NC(=O)c2ccco2)cc1	-9	1	3	-1	97	i	/
CC1CCCCN1c1ncnc(N)c1[N+](=O)[O-] (configuration not stated)	1	8.8*	10	-2	81	i	12
CCc1ccccc1NC(=O)COC(=O)c1cccs1	-9	8.1*	0	0	109	/	2
SMILES	pCIP destab	MIN6 prolif-1	H9c2 protect	V-ATPase pHluor	CR mimetic SO	HSV replic up	MIN6 prolif-2
Cc1oc2c(Cl)c(Cl)c(O)c(CN(C)C)c2c1C(=O)c1ccc(Cl)cc1	-3	-3	5	-4	106	/	/
CCCn1cnnc1CNC(=O)C1CCC(=O)N(CCc2ccc(OC)cc2)C1 (configuration not stated)	-7	-2	0	6	75	/	/
Cc1nnsc1C(=O)NC(=O)Nc1ccc(F)c(Cl)c1	-18	5.9*	-7	-2	99	i	-6
CC(C(=O)NCc1cccnc1)c1ccc([N+](=O)[O-])cc1 (configuration not stated)	-5	-3	0	-1	102	/	/
Cc1ccc(C(=O)NCCN2CCOCC2)c(Cl)c1	-2	6.0*	0	3	85	/	-1
COc1cc(/C=N/NC(=O)c2ccc(Cl)cc2)ccc1OCC(=O)N1CC(C)OC(C)C1 (configuration not stated)	-10	1	22	1	99	i	/
Cc1ccc(CNC(=O)C2CCCN(c3ncnc4c3nc3n4CCCCC3)C2)cc1 (configuration not stated)	-8	14*	3	-1	99	/	-5
COc1ccc(NS(=O)(=O)c2cccc(C(=O)NNC(=O)CNC(=O)c3ccccc3)c2)cc1	-8	-3	8	2	103	/	/
CCCCN1CC(=O)N2[C@H](c3ccc(Cl)cc3)[C@@H]3C(=O)N(CC)C(=O)[C@@H]3[C@]2(C)C1=O	4	-1	3	2	97	/	/
O=c1[nH]nc(-c2ccc(NCCO)c([N+](=O)[O-])c2)c2ccccc12	-1	1	68*	3	104	/	/
Cc1ccc(C(=O)NCCc2c[nH]c3ccccc23)s1	-6	-2	-3	-5	102	/	/
O=C(NNC(=O)C1CCCO1)c1ccc(Cl)cc1 (configuration not stated)	-9	8.5*	3	3	106	i	-2
Cc1cc2c(ncn2C(C)C)c(NS(=O)(=O)c2ccc(F)cc2)c1C	8	8.9*	-1	1	103	/	-4
COc1ccc(CCC(C)N(C)Cc2ccccc2)cc1 (configuration not stated)	-12	6.6*	-4	-3	96	/	-4
CNC(=S)N(Cc1ccco1)Cc1cc2cc(OC)ccc2[nH]c1=O	3	-3	2	0	99	i	/
CCOC(=O)c1cc2c(=O)n3cccc(C)c3nc2n(CC2CCCO2)c1=NC(C)=O (configuration not stated)	/	9.6*	11	0	103	i	1
CC1(C)CC2CC(C)(CN2C(=O)COC(=O)c2cccc([N+](=O)[O-])c2)C1 (configuration not stated)	/	7.4*	1	-3	92	/	-1
